We go through 15 compounds from PubChem BioAssay (EPA / NIEHS).

Values joined by “and” are separate entries in the source; they are usually repeats but may differ in a detail not shown here. Identical values can stand only once. Some structures have more than one record in an assay (separate samples or runs), and their calls can disagree. Active and inactive are the calls of the source. How the source made its calls: active means hit-call score of the fitted dose curve at least 0.9, where 1 is the maximum; inactive means score below 0.9.

Read-out in experiment [1]: Urokinase-type plasminogen activator receptor (uPAR), PLAUR (gene 5329)
The experiment can be described thus: BSK_4H_uPAR: BioMAP Diversity Plus: 4H Assay for Urokinase-type plasminogen activator receptor (uPAR) Biomarker Activity (AID 2283030). The conditions noted are these: primary human endothelial cells (HUVEC); actives raise or lower the signal. The method, boiled down: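 Primary human umbilical vein endothelial cells were exposed to chemical for 24 h before cell-surface uPAR was quantified by ELISA. Activity was fitted bidirectionally against the DMSO negative control baseline.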

Read-out in experiment [2]: Vascular endothelial growth factor receptor 2 (Homo sapiens) (UniProt P35968)
The experiment can be described thus: BSK_4H_VEGFRII: BioMAP Diversity Plus: 4H Assay for Vascular endothelial growth factor receptor 2 (VEGFR2) Biomarker Activity (AID 2283031).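 On AC50: cell-surface VEGFR2 protein level quantified by ELISA.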 The conditions noted are these: primary human endothelial cells (HUVEC); actives raise or lower the signal. The method, boiled down:
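Primary human umbilical vein endothelial cells in the BioMAP 4H system were dosed with test chemical, and 24 h later VEGFRII was measured by ELISA. Activity was fitted bidirectionally against DMSO as negative control and baseline.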

Read-out in experiment [3]: Human Leukocyte Antigen - DR isotype (HLADR), HLA-DRA (gene 3122)
The experiment can be described thus: BSK_BE3C_HLADR: BioMAP Diversity Plus: BE3C Assay for Human Leukocyte Antigen - DR isotype (HLADR) Biomarker Activity (AID 2283032). The conditions noted are these: primary human bronchial epithelial cells; actives raise or lower the signal. Put shortly: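 Human primary bronchial epithelial cells in the BE3C system were exposed to chemicals for 24 h, after which HLA-DR levels were quantified by ELISA. Activity was fitted bidirectionally, gain or loss of signal, against DMSO as negative control and baseline.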

Read-out in experiment [4]: Vascular cell adhesion molecule 1 (VCAM1), VCAM1 (gene 7412)
The experiment is described as follows: BSK_4H_VCAM1: BioMAP Diversity Plus: 4H Assay for Vascular cell adhesion molecule 1 (VCAM1) Biomarker Activity (AID 2283033).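 On outcome: cell-surface VCAM-1 protein measured by ELISA.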 The conditions noted are these: primary human endothelial cells (HUVEC); actives raise or lower the signal. Put shortly: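 Primary human umbilical vein endothelial cells were exposed to chemicals for 24 h, after which VCAM-1 was quantified by ELISA. Responses were fitted bidirectionally against DMSO as negative control and activity baseline.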

Read-out in experiment [5]: Interferon-gamma inducible Protein 10 (IP10), CXCL10 (gene 3627)
The experiment can be described thus: BSK_BE3C_IP10: BioMAP Diversity Plus: BE3C Assay for Interferon-gamma inducible Protein 10 (IP10) Biomarker Activity (AID 2283034). The conditions noted are these: primary human bronchial epithelial cells; actives raise or lower the signal. The method, boiled down: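 Human primary bronchial epithelial cells were exposed to chemicals for 24 hours, after which IP-10 levels were measured by ELISA. Data were fitted bidirectionally against DMSO, which served as the negative control and activity baseline.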

Read-out in experiment [6]: Monokine induced gamma interferon (MIG), CXCL9 (gene 4283)
The experiment can be described thus: BSK_BE3C_MIG: BioMAP Diversity Plus: BE3C Assay for Monokine induced gamma interferon (MIG) Biomarker Activity (AID 2283035).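 Further: MIG protein measured by ELISA in BE3C cultures after 24 h of dosing.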 The conditions noted are these: primary human bronchial epithelial cells; actives raise or lower the signal. Put shortly:
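MIG level was determined by ELISA after 24 h chemical treatment of primary human bronchial epithelial cells. Values were fitted bidirectionally with DMSO as the negative control and activity baseline.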

Read-out in experiment [7]: Transforming growth factor beta 1 (TGFb1), TGFB1 (gene 7040)
The experiment is described as follows: BSK_BE3C_TGFb1: BioMAP Diversity Plus: BE3C Assay for Transforming growth factor beta 1 (TGFb1) Biomarker Activity (AID 2283036). The conditions noted are these: primary human bronchial epithelial cells; actives raise or lower the signal. The method, boiled down: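 Human primary bronchial epithelial cells (BE3C system) were dosed with chemical and TGF-b1 levels measured by ELISA at 24 h. Activity was fitted bidirectionally relative to DMSO negative control as baseline.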

Read-out in experiment [8]: Plasminogen activator inhibitor-1 (PAI1), SERPINE1 (gene 5054)
The experiment is described as follows: BSK_BE3C_PAI1: BioMAP Diversity Plus: BE3C Assay for Plasminogen activator inhibitor-1 (PAI1) Biomarker Activity (AID 2283037). The conditions noted are these: primary human bronchial epithelial cells; actives raise or lower the signal. Put shortly:
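Human primary bronchial epithelial cells were exposed to chemical for 24 h, then PAI-1 was quantified by ELISA. Activity was fitted bidirectionally relative to the DMSO negative control baseline.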

Read-out in experiment [9]: urokinase plasminogen activator (uPA), PLAU (gene 5328)
The experiment can be described thus: BSK_BE3C_uPA: BioMAP Diversity Plus: BE3C Assay for urokinase plasminogen activator (uPA) Biomarker Activity (AID 2283038).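 Further: uPA protein level quantified by ELISA in cell cultures; uPA read one day after compound addition.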 The conditions noted are these: primary human bronchial epithelial cells; actives raise or lower the signal. Put shortly: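 Human primary bronchial epithelial cells were exposed to chemical for 24 h, then uPA levels were measured by ELISA. Responses were fitted bidirectionally against DMSO as negative control and baseline. Parallel SRB staining of total protein gauged overt cytotoxicity.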

Read-out in experiment [10]: Urokinase-type plasminogen activator receptor (uPAR), PLAUR (gene 5329)
The experiment can be described thus: BSK_BE3C_uPAR: BioMAP Diversity Plus: BE3C Assay for Urokinase-type plasminogen activator receptor (uPAR) Biomarker Activity (AID 2283039).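 On outcome: cells exposed to compound for one day before measurement.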 Particulars: primary human bronchial epithelial cells; actives raise or lower the signal. Put shortly: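 Primary human bronchial epithelial cells were dosed with chemical and harvested 24 h later; uPAR was quantified by ELISA. Activity was fitted bidirectionally against DMSO as negative control and baseline.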

On to `CCCCCCOC(=O)CCCCC(=O)OCCCCCC`, for which the outcome in experiment [1], in [2], in experiment [3], in experiment [4], in [5] and in experiment [6] was inactive. In addition, the result in experiment [7], in [8], in experiment [9] and in experiment [10] was inactive.

One may read the AC50 as the concentration at which the activity in the assay is half-maximal. Consider `Oc1ccccc1Cc1ccccc1O`, for which the outcome in experiment [1], in experiment [2], in [3], in [4], in experiment [5] and in experiment [6] was inactive. Moreover, the result in experiment [8], in [9] and in [10] was inactive. In experiment [8], the AC50 was 18 µM (active).

Consider `C=CCCCCCCCCC=O`, for which the result in experiment [1], in experiment [2], in [3], in experiment [4], in experiment [5] and in experiment [6] was inactive. In addition, the outcome in experiment [7], in experiment [8], in experiment [9] and in experiment [10] was inactive.

On to `Nc1nc(N)nc(-c2ccccc2)n1`, for which the result in [1], in experiment [2], in [3], in experiment [4], in [5] and in [6] was inactive. For the same compound, the outcome in experiment [8], in experiment [9] and in experiment [10] was inactive.

Regarding `CCC1(C)C(=O)N(Cl)C(=O)N1Cl` (stereo not given), the outcome in [1], in experiment [2], in experiment [3], in experiment [4], in experiment [5] and in experiment [6] was inactive. In addition, the result in [7], in experiment [8], in [9] and in [10] was inactive.

`O=C1CCCCCCCCCCCN1`: the outcome in experiment [1], in [2], in [3], in [4], in [5] and in experiment [6] was inactive. The outcome in [7], in [8], in experiment [9] and in [10] was inactive.

With `Cc1ccc([N+](=O)[O-])cc1N`, the outcome in experiment [1], in [2], in experiment [3], in experiment [4], in experiment [5] and in experiment [6] was inactive. Also, the outcome in experiment [7], in experiment [8], in experiment [9] and in experiment [10] was inactive.

With `CCOC(=O)C1=NN(c2ccc(Cl)cc2Cl)C(C)(C(=O)OCC)C1` (stereo not given), the outcome in experiment [1], in experiment [2], in [3], in experiment [4], in experiment [5] and in experiment [6] was inactive. Also, the outcome in [7], in experiment [8], in experiment [9] and in experiment [10] was inactive.

Take `CC1(C)CC(O)CC(C)(C)N1[O]`: the outcome in experiment [1], in [2], in [3], in [4], in experiment [5] and in [6] was inactive. The outcome in experiment [7], in experiment [8], in experiment [9] and in experiment [10] was inactive.

Consider `C=CC(=O)NCOCCCC`, for which the outcome in experiment [1], in [2], in [3], in experiment [4], in experiment [5] and in experiment [6] was inactive. The result in experiment [7], in experiment [8], in experiment [9] and in [10] was inactive.

Regarding `Oc1ccc(/C=C/c2cc(O)cc(O)c2)cc1`, the AC50 in experiment [1] is 1.24 µM (active); in [3], 20 µM (active); in experiment [10], 11.1 µM (active). The result in [2], in experiment [4], in experiment [6], in [7], in experiment [8] and in [9] was inactive.

Take `CCCCCCCCCCCC(C)=O`: the outcome in experiment [1], in experiment [2], in experiment [3], in experiment [6], in experiment [7] and in [8] was inactive. In addition, the result in experiment [9] and in experiment [10] was inactive. In addition, the half-maximal activity concentration (AC50) in experiment [4] was 29.6 µM (active); in experiment [5], 20 µM (active).

Turning to `CCCCCCCO`, the result in experiment [1], in experiment [2], in experiment [4], in experiment [5], in experiment [6] and in experiment [7] was inactive. Further, the outcome in experiment [8], in experiment [9] and in experiment [10] was inactive.

`CCCCCCCCCCCC(=O)N(C)CC(=O)O`: the AC50 was 19.5 µM (active) and 13.4 µM (active) in experiment [1]; 9.25 µM (active) and 120 nM (active) in experiment [2]; 3.87 µM (active) and 2.41 µM (active) in [4]. In addition, the result in [3], in experiment [5], in [6], in experiment [8], in experiment [9] and in experiment [10] was inactive.

In the case of `CCCC(C)C(=O)OCC` (stereo not given), the outcome in [1], in [2], in experiment [3], in experiment [4], in [5] and in experiment [6] was inactive. Moreover, the result in [8], in experiment [9] and in experiment [10] was inactive.
